Results filed as inconclusive are left out. Some compounds were tested as several samples or in several runs, with calls that do not always agree. Calls of active or inactive are those of the source. Rule for the calls, unless noted: active = hit-call score of the fitted dose curve at least 0.9, where 1 is the maximum; inconclusive = response in the unintended direction; inactive = score below 0.9.

The nature of assay [1]: BSK_3C_VCAM1: BioMAP Diversity Plus: 3C Assay for Vascular cell adhesion molecule 1 (VCAM1) Biomarker Activity (AID 2282999; active = hit-call score of the fitted dose curve at least 0.9, where 1 is the maximum; inactive = score below 0.9). To be noted: BioMAP 3C HUVEC, VCAM1 ELISA, cytokine-stimulated; actives raise or lower the signal. The method in brief: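 Human umbilical vein endothelial cells were dosed with compound for 24 h, after which cell-surface VCAM-1 was quantified by ELISA. Bidirectional curve fitting used DMSO as negative control and activity baseline.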

Assay [2] in a line: BSK_4H_Eotaxin3: BioMAP Diversity Plus: 4H Assay for Eotaxin 3 Biomarker Activity (AID 2283000; active = hit-call score of the fitted dose curve at least 0.9, where 1 is the maximum; inactive = score below 0.9;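 for outcome: CCL26 protein level quantified by ELISA in parallel with SRB cytotoxicity check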). To be noted: primary human endothelial cells (HUVEC); actives raise or lower the signal. The method in brief: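 HUVEC, 24 h post-dose, ELISA for Eotaxin-3/CCL26. Gain or loss of signal fitted bidirectionally vs DMSO baseline.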
Assay [3] addresses human Peroxisome Proliferator-activated Receptor delta (PPARd), PPARD (gene 5467) (UniProt Q03181). Nature of the assay: ATG_PPARd_TRANS: Attagene TRANS-FACTORIAL HepG2 Assay for human Peroxisome Proliferator-activated Receptor delta (PPARd) (AID 2283002). The method in brief: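 Multiplexed trans-activation format: HepG2 liver cells expressing exogenous NR-Gal4 chimeras and GAL4-UAS reporters were exposed for 24 h. Reporter mRNA was detected by RT-PCR with capillary electrophoresis fluorescence; activity fitted as gain of signal relative to DMSO.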

Read-out in assay [4]: Intercellular Adhesion Molecule 1 (ICAM1), ICAM1 (gene 3383)
Nature of the assay: BSK_3C_ICAM1: BioMAP Diversity Plus: 3C Assay for Intercellular Adhesion Molecule 1 (ICAM1) Biomarker Activity (AID 2283003; active = hit-call score of the fitted dose curve at least 0.9, where 1 is the maximum; inactive = score below 0.9). To be noted: primary human endothelial cells (HUVEC); actives raise or lower the signal. The method in brief: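 ICAM-1 levels measured by ELISA after HUVEC cultures in the 3C system had been dosed for 24 h. Gain or loss of signal relative to DMSO was fitted in both directions.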

In assay [5] the target is human Retinoic Acid Receptor beta (RARb), RARB (gene 5915) (UniProt P10826). Nature of the assay: ATG_RARb_TRANS: Attagene TRANS-FACTORIAL HepG2 Assay for human Retinoic Acid Receptor beta (AID 2283004). An outline of the steps: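 HepG2 cells transiently transfected with multiplexed GAL4-UAS reporter units expressing chimeric NR–Gal4 fusions; 24 h compound exposure. Reporter mRNA quantified by RT-PCR, 6-FAM labelling, HpaI digestion and capillary electrophoresis; gain-of-signal fitted against DMSO baseline.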

Assay [6] addresses Retinoic acid receptor alpha (Homo sapiens) (UniProt P10276). Put plainly: ATG_RARa_TRANS: Attagene TRANS-FACTORIAL HepG2 Assay for human Retinoic Acid Receptor alpha (RARa) (AID 2283005). The method in brief: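 HepG2 cells transiently transfected with multiple reporter units expressing chimeric RARα-GAL4 fusion, with GAL4-UAS-driven reporters. After 24 h compound exposure, reporter mRNA induction quantified by RT-PCR and capillary electrophoresis with fluorescent labeling; gain-of-signal fitted relative to DMSO control.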

Assay [7] can be described thus: BSK_3C_Proliferation: Cell Proliferation Assessment in the BioMAP Diversity Plus: 3C Assay (AID 2283006; active = hit-call score of the fitted dose curve at least 0.9, where 1 is the maximum; inactive = score below 0.9;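 for AC50: potency may reflect either rise or fall in cell number versus DMSO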). The note with it: primary human endothelial cells (HUVEC). The method in brief: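 Read-out is total protein by SRB absorbance at 560 nm, taken as a proxy for relative cell number. Primary human umbilical vein endothelium cultured below confluence was dosed for 48 h, TCA-fixed and SRB-stained; curves were fitted bidirectionally versus DMSO.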

Assay [8] concerns the target Peroxisome proliferator-activated receptor gamma (Homo sapiens) (UniProt P37231). Nature of the assay: ATG_PPARg_TRANS: Attagene TRANS-FACTORIAL HepG2 Assay for human Peroxisome Proliferator-activated Receptor-gamma (PPARg) (AID 2283007). An outline of the steps:
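A TRANS-format multiplexed reporter assay measures activity of an exogenous chimeric NR-Gal4 protein in HepG2 cells. After 24 h of chemical exposure, reporter transcripts are amplified, fluorescently labelled and sized by capillary electrophoresis, with gain of signal scored against DMSO.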

Assay [9] has as its target Nuclear receptor subfamily 1 group I member 2 (Homo sapiens) (UniProt O75469). Nature of the assay: ATG_PXR_TRANS: Attagene TRANS-FACTORIAL HepG2 Assay for human Pregnane X Receptor (PXR) (AID 2283008). An outline of the steps:
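HepG2 cells transiently transfected with multiple reporter units, here a PXR-GAL4 chimera driving a GAL4-UAS reporter; 24 h compound exposure. Reporter mRNA measured by RT-PCR, FAM labelling and capillary electrophoresis; gain of signal fitted against DMSO baseline.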

Assay [10] concerns the target human Retinoic Acid Receptor gamma (RARg), RARG (gene 5916) (UniProt P13631). Put plainly: ATG_RARg_TRANS: Attagene TRANS-FACTORIAL HepG2 Assay for human Retinoic Acid Receptor gamma (RARg) (AID 2283009). An outline of the steps:
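Transient transfection of HepG2 with multi-reporter constructs, then 24 h chemical treatment. Total RNA isolated, reverse-transcribed, PCR-amplified, fluorescently labelled and resolved by capillary electrophoresis; activity scored as mRNA induction versus DMSO.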

For assay [11], the target named is Retinoic acid receptor RXR-alpha (Homo sapiens) (UniProt P19793). Nature of the assay: ATG_RXRa_TRANS: Attagene TRANS-FACTORIAL HepG2 Assay for human Retinoid X Receptor alpha (RXRa) (AID 2283012). An outline of the steps: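 Transient transfection of human HepG2 with multiple GAL4-UAS reporter constructs; 24 h compound exposure; total RNA isolated, reverse-transcribed, PCR-amplified, 6-FAM labelled, HpaI-cut, resolved by capillary electrophoresis. Positive-direction fit versus DMSO.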

Assay [12] concerns the target human Thyroid Receptor alpha (THRa1), THRA (gene 7067) (UniProt P10827). Nature of the assay: ATG_THRa1_TRANS: Attagene TRANS-FACTORIAL HepG2 Assay for human Thyroid Receptor alpha (THRa1) (AID 2283014). The method in brief:
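HepG2 cells transiently transfected with multiplexed GAL4-UAS reporter units for exogenous chimeric THRa1-Gal4; reporter mRNA measured 24 h after dosing by RT-PCR, 6-FAM labelling, HpaI digestion and capillary electrophoresis. Gain-of-signal fitted versus DMSO baseline.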

Read-out in assay [13]: E-selectin (Homo sapiens) (UniProt P16581)
Put plainly: BSK_3C_Eselectin: BioMAP Diversity Plus: 3C Assay for Eselectin Biomarker Activity (AID 2283015; active = hit-call score of the fitted dose curve at least 0.9, where 1 is the maximum; inactive = score below 0.9;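 for outcome: cell surface E-selectin protein quantified by ELISA 24 h after dosing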). To be noted: primary human endothelial cells (HUVEC); actives raise or lower the signal. The method in brief: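 Primary human umbilical vein endothelial cells (3C system) were dosed with chemical and cell-surface E-selectin measured by ELISA 24 h later. Bidirectional curve fitting used DMSO as negative control and baseline.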

Read-out in assay [14]: Interleukin-1 alpha (IL1a), IL1A (gene 3552)
Put plainly: BSK_BE3C_IL1a: BioMAP Diversity Plus: BE3C Assay for Interleukin-1 alpha (IL1a) Biomarker Activity (AID 2283016; active = hit-call score of the fitted dose curve at least 0.9, where 1 is the maximum; inactive = score below 0.9). To be noted: primary human bronchial epithelial cells; actives raise or lower the signal. The method in brief:
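BE3C primary human bronchial epithelium; cpd 24 h; IL-1a by ELISA; bidirectional fit vs DMSO; parallel SRB (0.1% SRB, 10% TCA fix, 560 nm) for cytotoxicity.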

Read-out in assay [15]: Monocyte Chemoattractant Protein-1 (MCP1), CCL2 (gene 6347)
Nature of the assay: BSK_3C_MCP1: BioMAP Diversity Plus: 3C Assay for Monocyte Chemoattractant Protein-1 (MCP1) Biomarker Activity (AID 2283017; active = hit-call score of the fitted dose curve at least 0.9, where 1 is the maximum; inactive = score below 0.9). To be noted: primary human endothelial cells (HUVEC); actives raise or lower the signal. An outline of the steps:
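Primary human umbilical vein endothelial cells (3C system) were exposed to test chemical for 24 h, after which MCP-1 was quantified by ELISA. Activity was fitted bidirectionally against DMSO as negative control and baseline.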

Read-out in assay [16]: Monocyte Chemoattractant Protein-1 (MCP1), CCL2 (gene 6347)
Put plainly: BSK_4H_MCP1: BioMAP Diversity Plus: 4H Assay for Monocyte Chemoattractant Protein-1 (MCP1) Biomarker Activity (AID 2283018; active = hit-call score of the fitted dose curve at least 0.9, where 1 is the maximum; inactive = score below 0.9). To be noted: primary human endothelial cells (HUVEC); actives raise or lower the signal. The method in brief:
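ELISA read-out of MCP-1 from human vascular endothelial primary cells taken at 24 hours after compound exposure. Activity was fitted in both directions relative to DMSO, which served as negative control.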

Assay [17] deals with human Peroxisome Proliferator-activated Receptor alpha (PPARa), PPARA (gene 5465) (UniProt Q07869). Put plainly: ATG_PPARa_TRANS: Attagene TRANS-FACTORIAL HepG2 Assay for human Peroxisome Proliferator-activated Receptor alpha (PPARa) (AID 2283001). An outline of the steps:
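Gain-of-signal endpoint: reporter mRNA induction relative to DMSO, detected by fluorescent RT-PCR and capillary electrophoresis. HepG2 cells transiently carried GAL4-UAS-driven reporter units plus NR-Gal4 fusion; exposure lasted 24 h.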

In assay [18] the target is human RAR-related Orphan Receptor beta (RORb), RORB (gene 6096) (UniProt Q92753). Nature of the assay: ATG_RORb_TRANS: Attagene TRANS-FACTORIAL HepG2 Assay for human RAR-related Orphan Receptor beta (RORb) (AID 2283010). An outline of the steps: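 Readout is reporter-gene mRNA induction, detected as fluorescence after RT-PCR and capillary electrophoresis, fitted for gain of signal against DMSO controls. Transiently transfected HepG2 liver cells carrying GAL4-UAS reporter constructs were treated for 24 hours.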

Assay [19] deals with human RAR-related Orphan Receptor gamma (RORg), RORC (gene 6097) (UniProt P51449). Put plainly: ATG_RORg_TRANS: Attagene TRANS-FACTORIAL HepG2 Assay for human RAR-related Orphan Receptor gamma (RORg) (AID 2283011). An outline of the steps:
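Readout: reporter transcript induction (RT-PCR, fluorescent primer extension, capillary electrophoresis) after 24 h compound exposure of transiently transfected HepG2 cells carrying a RORg-Gal4 chimera and GAL4-UAS reporters; DMSO served as baseline, with increasing signal fitted.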

Assay [20] deals with human Retinoid X Receptor beta (RXRb), RXRB (gene 6257) (UniProt P28702). Put plainly: ATG_RXRb_TRANS: Attagene TRANS-FACTORIAL HepG2 Assay for human Retinoid X Receptor beta (RXRb) (AID 2283013). The method in brief: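 Transfect HepG2 with GAL4-UAS multi-reporter constructs (chimeric NR-Gal4, TRANS format); dose compound 24 h; isolate RNA, RT-PCR, FAM primer extension, HpaI digest; quantify by capillary electrophoresis; positive direction vs DMSO.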

Sequence of E-selectin (Homo sapiens) (P16581 whole entry, looked up): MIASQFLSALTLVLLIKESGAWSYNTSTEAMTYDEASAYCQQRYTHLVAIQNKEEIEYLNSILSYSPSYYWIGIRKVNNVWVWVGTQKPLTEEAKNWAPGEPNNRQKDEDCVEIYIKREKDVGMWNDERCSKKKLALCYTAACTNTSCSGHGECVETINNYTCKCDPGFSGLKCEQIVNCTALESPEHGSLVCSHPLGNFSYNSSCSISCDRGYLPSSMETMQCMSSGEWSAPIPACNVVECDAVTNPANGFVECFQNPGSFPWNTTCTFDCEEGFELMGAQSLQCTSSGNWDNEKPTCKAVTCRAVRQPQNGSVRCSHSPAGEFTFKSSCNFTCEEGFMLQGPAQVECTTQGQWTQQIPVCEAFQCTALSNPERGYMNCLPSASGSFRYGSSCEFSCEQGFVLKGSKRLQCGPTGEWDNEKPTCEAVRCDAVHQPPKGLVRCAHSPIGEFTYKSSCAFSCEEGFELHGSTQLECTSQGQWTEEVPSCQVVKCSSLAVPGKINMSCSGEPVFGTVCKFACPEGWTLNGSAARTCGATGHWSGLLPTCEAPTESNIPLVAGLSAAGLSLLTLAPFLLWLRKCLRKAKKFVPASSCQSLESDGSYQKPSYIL
Sequence of human Thyroid Receptor alpha (THRa1), THRA (gene 7067) (P10827 whole entry, looked up, the tested form may be a part): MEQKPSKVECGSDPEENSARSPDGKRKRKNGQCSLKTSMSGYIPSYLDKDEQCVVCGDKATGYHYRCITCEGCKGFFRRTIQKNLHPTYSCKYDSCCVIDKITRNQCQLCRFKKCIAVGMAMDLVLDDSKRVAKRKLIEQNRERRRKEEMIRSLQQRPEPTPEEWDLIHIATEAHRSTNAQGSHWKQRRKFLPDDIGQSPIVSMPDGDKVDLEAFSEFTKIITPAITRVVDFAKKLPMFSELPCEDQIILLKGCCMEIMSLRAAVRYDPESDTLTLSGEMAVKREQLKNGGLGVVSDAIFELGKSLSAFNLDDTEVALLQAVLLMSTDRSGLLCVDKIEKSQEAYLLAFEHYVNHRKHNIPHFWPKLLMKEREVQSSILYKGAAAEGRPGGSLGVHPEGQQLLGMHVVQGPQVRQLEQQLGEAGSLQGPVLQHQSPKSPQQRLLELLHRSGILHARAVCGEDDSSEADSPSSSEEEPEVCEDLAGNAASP
Sequence of Peroxisome proliferator-activated receptor gamma (Homo sapiens) (P37231 whole entry, looked up, the tested form may be a part): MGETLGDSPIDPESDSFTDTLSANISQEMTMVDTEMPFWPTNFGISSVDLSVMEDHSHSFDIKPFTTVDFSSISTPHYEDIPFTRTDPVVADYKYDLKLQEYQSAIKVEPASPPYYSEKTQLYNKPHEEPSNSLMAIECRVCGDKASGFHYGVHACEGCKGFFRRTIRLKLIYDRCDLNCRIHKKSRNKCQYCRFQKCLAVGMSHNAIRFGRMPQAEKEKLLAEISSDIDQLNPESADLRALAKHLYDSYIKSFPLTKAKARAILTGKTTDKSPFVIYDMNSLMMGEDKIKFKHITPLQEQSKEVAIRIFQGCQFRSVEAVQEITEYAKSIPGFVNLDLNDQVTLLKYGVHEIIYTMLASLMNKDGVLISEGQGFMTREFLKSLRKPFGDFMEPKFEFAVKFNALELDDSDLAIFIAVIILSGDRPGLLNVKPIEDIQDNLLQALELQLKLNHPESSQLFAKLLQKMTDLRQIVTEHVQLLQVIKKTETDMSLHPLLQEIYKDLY
Sequence of human Peroxisome Proliferator-activated Receptor delta (PPARd), PPARD (gene 5467) (Q03181 whole entry, looked up, the tested form may be a part): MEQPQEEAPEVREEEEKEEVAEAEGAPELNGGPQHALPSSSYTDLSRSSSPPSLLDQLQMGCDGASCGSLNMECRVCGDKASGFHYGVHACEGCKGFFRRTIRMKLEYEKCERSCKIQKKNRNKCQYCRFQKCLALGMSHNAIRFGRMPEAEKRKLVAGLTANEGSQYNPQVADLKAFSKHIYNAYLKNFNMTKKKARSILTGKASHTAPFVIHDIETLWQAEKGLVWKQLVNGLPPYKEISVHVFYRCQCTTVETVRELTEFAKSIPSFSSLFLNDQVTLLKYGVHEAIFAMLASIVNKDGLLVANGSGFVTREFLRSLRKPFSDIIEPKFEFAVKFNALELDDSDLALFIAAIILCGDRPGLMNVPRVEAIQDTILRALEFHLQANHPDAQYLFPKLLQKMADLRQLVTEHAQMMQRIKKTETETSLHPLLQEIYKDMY
Sequence of Nuclear receptor subfamily 1 group I member 2 (Homo sapiens) (O75469 whole entry, looked up, the tested form may be a part): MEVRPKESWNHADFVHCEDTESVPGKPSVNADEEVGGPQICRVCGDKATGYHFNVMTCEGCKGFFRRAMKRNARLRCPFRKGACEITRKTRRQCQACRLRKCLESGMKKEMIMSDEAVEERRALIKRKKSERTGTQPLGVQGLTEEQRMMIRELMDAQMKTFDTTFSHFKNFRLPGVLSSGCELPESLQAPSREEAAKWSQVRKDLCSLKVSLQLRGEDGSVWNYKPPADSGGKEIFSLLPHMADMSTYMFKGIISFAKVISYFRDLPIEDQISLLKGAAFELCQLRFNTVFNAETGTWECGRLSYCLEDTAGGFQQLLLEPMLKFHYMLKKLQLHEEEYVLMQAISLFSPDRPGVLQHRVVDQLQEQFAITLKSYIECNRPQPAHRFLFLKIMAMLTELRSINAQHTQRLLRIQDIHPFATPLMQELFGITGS
Sequence of Retinoic acid receptor RXR-alpha (Homo sapiens) (P19793 whole entry, looked up, the tested form may be a part): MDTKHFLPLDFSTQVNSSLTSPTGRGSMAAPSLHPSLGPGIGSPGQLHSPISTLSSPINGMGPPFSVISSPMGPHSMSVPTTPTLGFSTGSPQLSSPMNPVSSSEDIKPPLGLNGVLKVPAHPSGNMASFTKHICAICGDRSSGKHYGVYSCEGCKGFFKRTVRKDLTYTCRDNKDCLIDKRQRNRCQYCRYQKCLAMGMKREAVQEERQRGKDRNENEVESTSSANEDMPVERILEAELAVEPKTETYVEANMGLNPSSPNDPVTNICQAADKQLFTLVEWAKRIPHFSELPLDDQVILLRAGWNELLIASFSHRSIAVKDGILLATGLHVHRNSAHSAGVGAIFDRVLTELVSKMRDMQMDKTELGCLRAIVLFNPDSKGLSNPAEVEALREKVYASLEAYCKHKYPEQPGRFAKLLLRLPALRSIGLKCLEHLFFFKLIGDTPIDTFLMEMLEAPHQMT
Sequence of human Retinoic Acid Receptor beta (RARb), RARB (gene 5915) (P10826 whole entry, looked up, the tested form may be a part): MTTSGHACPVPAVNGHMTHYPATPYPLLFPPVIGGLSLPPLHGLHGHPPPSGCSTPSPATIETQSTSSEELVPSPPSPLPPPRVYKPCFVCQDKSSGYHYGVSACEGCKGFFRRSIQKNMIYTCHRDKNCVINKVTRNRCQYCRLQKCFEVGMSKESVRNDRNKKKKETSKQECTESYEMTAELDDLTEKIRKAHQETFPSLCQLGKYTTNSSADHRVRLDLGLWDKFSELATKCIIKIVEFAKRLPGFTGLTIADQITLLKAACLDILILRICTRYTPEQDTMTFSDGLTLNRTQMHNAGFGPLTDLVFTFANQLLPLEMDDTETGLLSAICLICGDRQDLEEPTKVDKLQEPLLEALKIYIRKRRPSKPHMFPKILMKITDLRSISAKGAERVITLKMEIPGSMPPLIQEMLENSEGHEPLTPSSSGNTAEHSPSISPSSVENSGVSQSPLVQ
Sequence of human Retinoic Acid Receptor gamma (RARg), RARG (gene 5916) (P13631 whole entry, looked up): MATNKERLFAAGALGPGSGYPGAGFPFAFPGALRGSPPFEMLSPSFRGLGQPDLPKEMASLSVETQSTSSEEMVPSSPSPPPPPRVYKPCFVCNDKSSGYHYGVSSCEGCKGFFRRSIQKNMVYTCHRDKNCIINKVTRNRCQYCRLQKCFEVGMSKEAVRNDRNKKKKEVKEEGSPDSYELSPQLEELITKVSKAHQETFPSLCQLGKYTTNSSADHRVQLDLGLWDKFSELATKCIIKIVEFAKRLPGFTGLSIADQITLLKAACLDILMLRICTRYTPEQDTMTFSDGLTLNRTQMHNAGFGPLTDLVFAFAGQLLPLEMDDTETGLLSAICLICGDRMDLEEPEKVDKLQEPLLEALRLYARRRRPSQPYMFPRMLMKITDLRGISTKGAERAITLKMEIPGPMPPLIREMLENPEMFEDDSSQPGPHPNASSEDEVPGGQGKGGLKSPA
Sequence of human RAR-related Orphan Receptor gamma (RORg), RORC (gene 6097) (P51449 whole entry, looked up, the tested form may be a part): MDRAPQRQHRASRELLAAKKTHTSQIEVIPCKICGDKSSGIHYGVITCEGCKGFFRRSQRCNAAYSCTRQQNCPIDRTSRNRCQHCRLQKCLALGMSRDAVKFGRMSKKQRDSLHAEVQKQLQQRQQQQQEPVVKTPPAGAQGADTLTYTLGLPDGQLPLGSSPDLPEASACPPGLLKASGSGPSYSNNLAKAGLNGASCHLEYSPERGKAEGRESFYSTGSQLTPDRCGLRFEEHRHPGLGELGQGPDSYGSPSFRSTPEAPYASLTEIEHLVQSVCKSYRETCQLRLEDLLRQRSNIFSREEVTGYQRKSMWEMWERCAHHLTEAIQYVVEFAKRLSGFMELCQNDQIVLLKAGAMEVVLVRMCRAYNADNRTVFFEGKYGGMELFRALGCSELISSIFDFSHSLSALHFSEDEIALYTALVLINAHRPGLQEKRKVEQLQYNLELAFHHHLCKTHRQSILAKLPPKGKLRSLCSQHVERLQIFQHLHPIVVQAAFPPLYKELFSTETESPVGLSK
Sequence of Retinoic acid receptor alpha (Homo sapiens) (P10276 whole entry, looked up, the tested form may be a part): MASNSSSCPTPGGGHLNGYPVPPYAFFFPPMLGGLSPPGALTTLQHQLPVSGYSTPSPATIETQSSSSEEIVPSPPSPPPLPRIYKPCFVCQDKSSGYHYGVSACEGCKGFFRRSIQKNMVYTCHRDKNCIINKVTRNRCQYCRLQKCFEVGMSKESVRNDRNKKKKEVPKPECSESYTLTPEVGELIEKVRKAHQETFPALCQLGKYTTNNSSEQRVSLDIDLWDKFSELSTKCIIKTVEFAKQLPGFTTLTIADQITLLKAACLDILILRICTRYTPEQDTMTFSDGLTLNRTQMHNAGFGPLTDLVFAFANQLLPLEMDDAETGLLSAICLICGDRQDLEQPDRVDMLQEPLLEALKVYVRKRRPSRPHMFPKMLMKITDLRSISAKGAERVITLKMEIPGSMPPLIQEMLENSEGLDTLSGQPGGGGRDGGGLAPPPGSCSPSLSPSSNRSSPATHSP

For `COc1c(Cl)ccc(Cl)c1C(=O)O`, the outcome in assay [1], in assay [2], in [3], in assay [4], in assay [5] and in assay [6] was inactive. The outcome in assay [7], in [8], in assay [9], in assay [10], in [11] and in [12] was inactive. The result in assay [13], in assay [14], in assay [15] and in assay [16] was inactive.
As for `COC(=O)c1ccc(CNS(C)(=O)=O)cc1S(=O)(=O)NC(=O)Nc1nc(OC)cc(OC)n1`, the outcome in [1], in assay [2], in assay [17], in assay [4], in assay [5] and in assay [7] was inactive. The molecule was called inactive in [8], in [9], in [18], in assay [19], in assay [20] and in assay [12]. Besides, the outcome in assay [13], in assay [15] and in assay [16] was inactive.
As a reminder, the AC50 is the concentration giving half of the maximal activity seen. For `CCCN(CCC)c1c([N+](=O)[O-])cc(C(F)(F)F)c(N)c1[N+](=O)[O-]`, the AC50 in assay [1] was 30.8 µM (active); in [2], 30.3 µM (active); in assay [4] it was 36.8 µM (active); in assay [7], 13.2 µM (active); in assay [9], 3.98 µM (active); in [13], 14.9 µM (active). The AC50 in assay [15] is 29.4 µM (active); in [16], 29.7 µM (active). The outcome in [3], in [5], in assay [6], in [8], in assay [10] and in assay [19] was inactive. Moreover, the result in assay [12] was inactive.
Take `CC(=O)[C@H]1CC[C@H]2[C@@H]3CCC4=CC(=O)CC[C@]4(C)[C@H]3CC[C@]12C`: the outcome in assay [1], in [3], in assay [4], in assay [8] and in [11] was inactive. The AC50 in [2] was 25.9 µM (active); in assay [3], 136 µM (active); in assay [7] it was 3.36 µM (active); in assay [9], 2.54 µM (active) [middle of 4 runs]; in [13], 10.1 µM (active); in assay [15], 8.12 µM (active). Further, the AC50 in assay [16] was 12.7 µM (active).

(Values after PubChem BioAssay (EPA / NIEHS).)
